Compounds with a hit are over-represented: about 2.4% of the library has one in this group of screens.
WRN inhibitor = qHTS for Inhibitors of WRN Helicase; WRN helicase unwinding, fluorescent forked duplex, kinetic; Potency, µM (doses to about 114 µM), inactives show at the highest dose activity change, negative = inhibition, hits mostly inhibitors; 0.46% of 360,000 active; AID 651768, 2012; also: % is scaled to controls: 0 for no effect and ±100 for the full control effect; nearly all actives have a fitted effect of over 55% in size
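Enzyme (20 nM final) and test compound sit together 15 min at room temperature before substrate addition. Substrate is a single-forked duplex oligonucleotide (100 nM) labelled with fluorophore and quencher, with 2 mM ATP; helicase unwinding raises red fluorescence, read kinetically.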
FEN1 inhibitor = qHTS Assay for the Inhibitors of Human Flap endonuclease 1 (FEN1); P39748; Recombinant FEN1 flap cleavage, fluorescence, 15 min; Potency, µM (series often up to 114 µM), without a hit: at the highest dose activity change, negative = inhibition, hits mostly inhibitors; 0.35% of 390,000 active; AID 588795, 2011; also: % is scaled to controls: 0 for no effect and ±100 for the full control effect; nearly all actives have a fitted effect of over 65% in size
Target sequence (P39748 whole entry, looked up): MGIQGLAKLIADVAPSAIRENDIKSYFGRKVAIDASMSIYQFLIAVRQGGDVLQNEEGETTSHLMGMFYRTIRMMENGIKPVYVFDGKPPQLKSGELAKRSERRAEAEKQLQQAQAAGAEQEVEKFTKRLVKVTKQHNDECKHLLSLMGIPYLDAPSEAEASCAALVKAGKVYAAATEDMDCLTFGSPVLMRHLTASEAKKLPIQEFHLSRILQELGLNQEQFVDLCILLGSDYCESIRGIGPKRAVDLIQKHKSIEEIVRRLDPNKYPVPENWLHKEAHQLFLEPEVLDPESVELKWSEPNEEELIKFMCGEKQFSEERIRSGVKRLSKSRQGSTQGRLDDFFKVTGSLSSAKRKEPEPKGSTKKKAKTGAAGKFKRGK
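Enzyme 10 nM, 15 min RT preincubation with compound; start with substrate 50 nM final; reads at 0 and 15 min; qHTS titration, four-parameter Hill fit.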
Pol beta inh = qHTS Assay for Inhibitors of DNA Polymerase Beta. Potency, µM (top dose mostly 114 µM), for the others: top-dose activity change, negative = inhibition, hits mostly inhibitors. 1.3% of 340,000 active. Pol beta primer extension/strand displacement, fluorescence kinetic. P06746; also: % is scaled to controls: 0 for no effect and ±100 for the full control effect
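Homogeneous kinetic assay of primer extension and strand displacement by 10 nM Pol beta, preincubated 15 min at room temperature with compound before 50 nM substrate (final) was added. Read at 0 and 10 min; four-parameter Hill fit.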
POLH inh = qHTS for Inhibitors of Polymerase Eta | 1.2% of 390,000 active | recombinant Pol eta, fluorescent DNA replication assay | AID 588591, 2011 | Potency, µM (titrated, usually from 114 µM), for the others: at the highest dose activity change, negative = inhibition, most hits filed as inhibitors; also: % is scaled to controls: 0 for no effect and ±100 for the full control effect
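Pol eta at 10 nM preincubated with compounds 15 min at room temperature; reaction started with fluorescent substrate (50 nM final) and read kinetically at 0 and 10 min.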
Pol iota inh = qHTS for Inhibitors of Polymerase Iota. Pol iota fluorescent replication assay, 10 min. Potency, µM (series often up to 115 µM), without a hit: at the highest dose activity, negative = inhibition, hits mostly inhibitors. 1% of 390,000 active. AID 588590, 2011
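Pol iota at 10 nM preincubated 15 min with compounds at room temperature; reaction started with fluorescent substrate, 50 nM final. Fluorescence read kinetically at 0 and 10 min; buffer-only wells as negative control.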
Pol kappa inh = qHTS for Inhibitors of Polymerase Kappa | DNA polymerase kappa (Homo sapiens), Q9UBT6 | purified Pol kappa, fluorescent DNA synthesis assay, 10 min | 0.53% of 400,000 active | AID 588579, 2011 | Potency, µM (highest dose often 107 µM), for inactives: at the top dose activity, negative = inhibition, hits mostly inhibitors; also: % is scaled to controls: 0 for no effect and ±100 for the full control effect
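50 nM final substrate added after 15 min RT preincubation of 10 nM Pol kappa with compound; fluorescence read at 0 and 10 min.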
Active calls of the source: *; ? = inconclusive; . = no result given; [ ] = dose if it differs, or a comment. Calls follow the shape of the dose curve; as a rule, active = well fitted curve in the direction sought with a large enough effect; inconclusive = small, poorly fitted or top-dose-only effect, or another doubt; inactive = no such curve, though single readings can be large; an effect the other way counts as inactive or inconclusive. Potency is read from the fitted curve at half-maximal effect.

SMILES	WRN inhibitor	FEN1 inhibitor	Pol beta inh	POLH inh	Pol iota inh	Pol kappa inh
Cc1cccc(-c2nc(S(=O)(=O)c3ccc(Cl)cc3)c(N3CCCCCC3)o2)c1	.	9%	4%	-13%	26%	-1%
Cc1cc(C)c2c(NC(=O)c3ccccc3Cl)c(C(=O)NCc3ccc(Cl)cc3)sc2n1	.	-19%	22µM*	.	-20%	-16%
CSc1ccc(C(c2c(C(=O)O)[nH]c3ccccc23)c2c(C(=O)O)[nH]c3ccccc23)cc1	-8%[11.6 µM]	-6%	-27%	79µM*	?	?
CCC(Sc1nnc2c3ccccc3n(CC)c2n1)C(=O)Nc1ccc(NC(C)=O)cc1 (centres undefined)	.	4%	-1%	10%	-2%	-15%
CCC(=O)NC(c1cccc([N+](=O)[O-])c1)c1c(O)ccc2ccccc12 (centres undefined)	-8%	1%	2%	2%	89µM*	-19%
Cc1c2c(c(O)c3c(O)cccc13)C(=O)O[C@H]2C1C(N(C)C)C(O)=C(C(N)=O)C(=O)[C@H]1O (some centres undefined)	.	.	.	.	.	0.47µM*
O=C(CSc1nc2c([nH]c3ccccc32)c(=O)n1-c1ccc(Cl)cc1)N1CCOCC1	.	6%	1%	-7%	5%	-4%[60.1 µM]
Cc1ccc(C)c(OCCOCCn2c(-c3ccc(Br)cc3)nc3ccccc3c2=O)c1C	.	-8%	17%	-9%	-1%	-11%
COc1ccccc1-c1cc2nc(C)cc(C)n2n1	-5%	3%	89µM*	-20%	41%	0%
O=C(CSc1ncnc2nc[nH]c12)Nc1nnc(SCc2ccc(Cl)c(Cl)c2)s1	?	-7%	40µM*	?	?	-15%
NS(=O)(=O)c1ccc(CNS(=O)(=O)c2cc(C(=O)O)ccc2Cl)cc1	-19%[57.1 µM]	-11%	?	20µM*	?	-70%
COc1ccc(Cl)cc1NC(=O)CSc1nc2sccc2c(=O)[nH]1	-21%	-14%	56µM*	-29%	3%	-16%
Cc1ccc(NC(=O)/C(C#N)=C(\N)C(Cl)(Cl)Cl)nc1	32%	16%	0%	45µM*	263%	-2%
CS(=O)(=O)c1ccc(C(=O)OCC(=O)NC23CC4CC(CC(C4)C2)C3)cc1[N+](=O)[O-]	-31%[57.1 µM]	-11%	1%	16µM*	22µM*	-6%
CCOc1ccccc1CNC(=O)c1cn(-c2ccc(OC)cc2)c(=O)c2ccccc12	.	-3%	?	-28%	0%	1%
CCOC(=O)N1CCC(Nc2ccc3nnc(-c4ccccc4)n3n2)CC1	-3%	-2%	?	-17%	17%	-6%
Cc1ccc(-c2cc(C(=O)Nc3ccncc3)c3ccccc3n2)cc1	-4%	5%	.	-11%	25%	3%
CCN1/C(=C/C=C/C=C/c2sc3ccccc3[n+]2CC)Sc2ccccc21	.	32µM*	16µM*	.	18µM*	32µM*
Cc1ccccc1-c1cc2nc(-c3ccc([N+](=O)[O-])cc3)cc(=O)n2[nH]1	3%	-20%	-20%	-5%	13%	-7%
Cn1c(=O)c2cc(C(=O)N3CCN(c4ccc(Cl)cc4)CC3)sc2c2ccccc21	.	11%	-9%	-13%	-5%	-4%
CCCCNC(=O)c1ccc(Cn2c(=S)[nH]c3c([nH]c4ccc(OC)cc43)c2=O)cc1	-30%	-16%	?	?	12%	-13%
Cc1ccc(NC(=O)CSc2ccc(-c3ccco3)nn2)c(C)c1	-1%[57.1 µM]	6%	1%	-2%	33%	-10%
CCO/C=C1\SC(=S)N(c2ccc(Cl)cc2)C1=O	?	1%	?	-9%	25µM*	-15%
Cc1ccc(NC(=O)CSc2nc3[nH]c(=O)cc(O)c3s2)c(Br)c1	-2%	14%	.	-18%	-16%	-19%
CC1=C(c2ccc(C(C)C)cc2)S(=O)(=O)N=C1N1CCN(C(=O)c2ccco2)CC1	-10%	-3%	-16%	-19%	50µM*	?
CCCCn1c(/C=C/c2ccco2)nc2ccccc21	-34%	-1%	8.9µM*	?	?	-10%
COCCCNC(=O)Cn1c(=O)n(-c2cccc(C)c2)c(=O)c2c1c1cc(C)ccc1n2C	.	16%	-3%	-7%	?	-22%[60.1 µM]
Cc1ccc(NC(=O)CN(C)C(=O)c2cccc(S(=O)(=O)NCc3ccco3)c2)cc1	-20%	-17%	.	?	56µM*	?
